Measurements taken from PubChem BioAssay (NCI).
Values joined by “and” are separate entries in the source; they are usually repeats but may differ in a detail not shown here. Equal entries are not always repeated. This is part of a sample that, as a whole, favours compounds with a hit. Of some 83,000 tested, about 20% had one in any assay.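 A percent growth of 40 corresponds to 60% growth inhibition; 0 means no net growth; -100 means all cells died. Active threshold: below 10.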 Active and inactive are the calls of the source.

Tested on: MDA-MB-468 breast
Assay: NCI-60 one-dose screen, 48 h (100 = growth as untreated, 0 = no growth, -100 = all killed)
Settings: 10 µM unless noted

| Structure (SMILES) | growth |
| --- | --- |
| C=C1C(=O)O[C@H]2[C@H]1CC/C(COC(=O)NCc1cc[nH]c1)=C\CC[C@@]1(C)O[C@@H]21 | 16.8% (inactive) |
| O=CC(O)C(O)C(O)CO (stereo not drawn) | 104% (inactive) and 102% (inactive) |
| CC(=O)OCCCCCCn1c2ccccc2c2c3c(c4c5ccccc5n(C)c4c21)C(=O)N(O)C3=O | 90.4% (inactive) |
| O=C(Nc1ccc(Cl)c(Cl)c1)Nc1ccc(Cl)c(Cl)c1 | -78.5% (active) and 10.4% (inactive) |
| COc1ccc2[nH]c3nc4cnccc4cc3c2c1 | 117% (inactive) |
| S=c1[nH]c(=S)c2c(-c3ccccc3)c(-c3ccccc3)oc2[nH]1 | 96.7% (inactive) |
| CS(=O)(=O)OCC1NC(=O)C(COS(C)(=O)=O)NC1=O (stereo not drawn) | 87% (inactive) and 79.3% (inactive) |
| CCn1c2ccccc2c2cc(NC(=O)Nc3ccc([N+](=O)[O-])cc3C)ccc21 | 7.62% (active) |
| O=C(CCc1nnc2sc(OCc3ccccc3)nn12)c1nc2ccc([N+](=O)[O-])cc2[nH]1 | 109% (inactive) |
| Cc1nn(CC(=O)O)c2c1C(=O)CC(C)(C)C2 | 106% (inactive) |
| COc1ccc2c(O)cc3c(c2c1)[C@H](CCl)CN3C(=O)c1cc2cc(NC(=O)CCN3CCOCC3)ccc2[se]1 | -25.3% (active) |
| Cc1ccc(S(=O)(=O)N2CCc3ccc(O)c4c3C2Cc2ccc3c(c2-4)OCO3)cc1 (stereo not drawn) | 1.75% (active) |
| CCN1CCN(C(=O)[C@]23CCC(C)(C)C[C@@H]2C2=CC[C@@H]4[C@@]5(C)C/C(=C/c6ccncc6)C(=O)C(C)(C)[C@@H]5CC[C@@]4(C)[C@]2(C)CC3)CC1 | -49.8% (active) |
